Inconclusive results are not listed. A call without a number means that no potency is given here. The source made the active and inactive calls. Calls follow the shape of the dose curve; as a rule, active = well fitted inhibition curve with a large enough effect; inconclusive = small, poorly fitted or top-dose-only effect; inactive = no such curve, though single readings can be large or run the other way.
Assay: qHTS for Inhibitors of the Aldehyde Dehydrogenase Family (ALDH1A2, ALDH1A3, ALDH2, ALDH3A1) (AID 2061307); also: nearly all actives have a fitted effect of over 50% in size; as to potency: test system not described further here
Conditions: ALDH inhibition qHTS; series mostly up to 50.3 µM
For `COc1ccc(NC(=S)N=Nc2c(O)[nH]c3ccccc23)cc1`, the Potency was “inactive”. With `Cc1ccc(-c2cc3c(nn2)-c2ccccc2C3=O)cc1` the Potency was “inactive”. In the case of `c1ccc(CCN(Cc2ccccc2)C2CCN(C3CCCCC3)CC2)cc1`, the Potency is reported as 7.94 µM (active). With `Cc1csc(-c2cccc(C(=O)Nc3ccc(F)c(F)c3F)c2)n1` the Potency was “inactive”. With `NC(=O)c1ccc(OCc2nc(-c3ccc(C(F)(F)F)cc3)no2)cc1` the Potency was “inactive”. For `COc1ccc(-c2nnc(SCC(=O)Nc3ccc(C(C)=O)cc3)o2)cc1`, the Potency was “inactive”. With `Cc1c(Cl)cccc1-n1c(CCC(=O)O)ccc1-c1cccs1` the Potency was 6.34 µM (active). For `c1cc(NC2CNC2)nc(-c2cnc3ccccn23)c1`, the Potency was “inactive”. With `O=C(Nc1cccc(S(=O)(=O)N2CCOCC2)c1)c1ccc(CN2CCc3ccccc3C2)cc1` the Potency was 3.98 µM (active). With `O=C(CSc1nc2ccccc2c(=O)[nH]1)Nc1nc(-c2ccc(Br)cc2)cs1` the Potency was “inactive”. With `O=C(CSc1nnc(-c2ccncc2)o1)Nc1ccc2c(c1)OCCO2` the Potency was “inactive”. With `OCC1CCN(c2ccc3cc(Br)ccc3n2)CC1` the Potency was 8.91 µM (active). For `CC(=O)c1c(C)n(-c2ccccc2)c2ccc(O)cc12`, the Potency was 0.798 µM (active). With `Cn1c(=O)n(C)c2cc(N3CCCC3)c(NC(=O)Nc3ccccc3)cc21` the Potency was “inactive”. For `Cc1nnc(NCc2ccc(Cl)cc2)o1`, the Potency was 8.96 µM (active). In the case of `CSc1ccc(-c2csc(N3CCC(C(N)=O)CC3)n2)cc1`, the Potency is reported as 4 µM (active). With `NS(=O)(=O)c1ccc(Nc2cn[nH]c2-c2cccc(-c3ccccc3)c2)cc1` the Potency was “inactive”. In the case of `Cc1ccc(-c2ccccc2)n1-c1ccccc1C(=O)O`, the Potency is reported as 15.9 µM (active). With `CN1CCC(CNCc2nccc3c(=O)[nH]c(COc4ccc(Cc5ccccc5)cc4)nc23)C1` (stereo not given) the Potency was “inactive”. For `COc1cccc(-c2nc(CNc3cccc(C(C)=O)c3)cs2)c1`, the Potency was 10 µM (active). For `Cc1cccc(NC(=O)c2nc(C)n(-c3ccc(F)cc3)n2)n1`, the Potency was “inactive”. With `O=C(Nc1ncccc1O)c1ccc(S(=O)(=O)Nc2ccccc2)cc1` the Potency was “inactive”. For `O=C(Nc1ccccc1C(=O)Nc1cccc(C(F)(F)F)c1)c1cccc([N+](=O)[O-])c1`, the Potency was 3.55 µM (active). For `COc1cc(O)c(C(CC(=O)N2CC(C)CC(C)C2)c2cccc(NS(C)(=O)=O)c2)c(OC)c1` (stereo not given), the Potency was 3.66 µM (active). For `Cc1cnc(CNc2nc(-c3ccccc3Cl)nc3ccccc23)cn1`, the Potency was “inactive”. For `NC(=O)Cc1ccc(Nc2ncnc3c2cnn3-c2ccccc2)cc1`, the Potency was “inactive”. For `COc1ccc(-n2ccc(C(=O)NC(C)(C)C)n2)cc1`, the Potency was “inactive”. In the case of `COc1ccc(Nc2nc(N3CCCC3)nc(N3CCOCC3)n2)cc1`, the Potency is reported as “inactive”. With `c1ccc(CN2CCN(c3nccc(-c4ccncc4)n3)CC2)nc1` the Potency was “inactive”. For `C=CCn1c(Sc2ncc(C#N)cc2Cl)nnc1-c1ccccc1F`, the Potency was “inactive”. For `CCc1cccc(C)c1Nc1c(-c2ccc(N(C)C)cc2)nc2ncccn12`, the Potency was “inactive”. For `C=CCOc1c(Cl)cc(CNc2ccc(N(C)C)cc2)cc1OC`, the Potency was 0.449 µM (active). With `O=C([C@H](NS(=O)(=O)c1ccc2[nH]c(=O)ccc2c1)c1ccc(F)cc1)N(Cc1ccco1)Cc1cccs1` the Potency was 25.2 µM (active). In the case of `CCN1C(=O)c2ccccc2S(=O)c2ccc(C(=O)NCc3ccccc3Cl)cc21` (stereo not given), the Potency is reported as 12.7 µM (active). For `O=C(CNc1cccc(S(=O)(=O)N2CCOCC2)c1)Nc1ccc(OC(F)(F)F)cc1`, the Potency was 1.27 µM (active). With `COc1cccc(N2CCN(C(=O)CCCCCn3c(=O)[nH]c4ccccc4c3=O)CC2)c1` the Potency was “inactive”. For `O=C(N/N=C/c1ccc(Sc2ccccn2)s1)c1cccc(F)c1`, the Potency was 15.9 µM (active). For `Cc1ccc(-c2ocnc2C(=O)N(C)Cc2cccc(C(N)=O)c2)cc1`, the Potency was “inactive”. With `COc1cc(O)c(C(CC(=O)N2CC(C)CC(C)C2)c2cccc(OC(C)C)c2)c(OC)c1` (stereo not given) the Potency was 12.7 µM (active). With `CCOCCNC(=O)N1CCN(c2nc(C)cs2)CC1` the Potency was 14.1 µM (active).

From PubChem BioAssay (NCATS)
Potency is read from the fitted curve at half-maximal effect.
